Three compounds from PubChem BioAssay (EPA / NIEHS) can be followed below.

What all share (details): mRNA level, 48 h; actives raise or lower the signal
Read-out in experiment [1]: Cytochrome P450 (CYP2B6), CYP2B6 (gene 1555)
The experiment can be described thus: LTEA_HepaRG_CYP2B6: Life Technologies and Expression Analysis (LTEA) Assay for Cytochrome P450 (CYP2B6) using HepaRG (AID 2283481). An outline of the steps:
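Using 48 h treatment of HepaRG cells in serum-free induction medium, concentrations spanned half-log steps from 100 uM in 0.5% DMSO vehicle. CYP2B6 mRNA induction or loss is scored by qRT-PCR against DMSO.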

Read-out in experiment [2]: Cytochrome P450 2C19 (Homo sapiens) (UniProt P33261)
The experiment can be described thus: LTEA_HepaRG_CYP2C19: Life Technologies and Expression Analysis (LTEA) Assay for CYP2C19 using HepaRG (AID 2283482). An outline of the steps:
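Human HepaRG liver cells received test chemicals for 48 h (highest 100 uM, half-log dilutions in 0.5% DMSO). CYP2C19 mRNA induction or loss is read by multiplexed qRT-PCR and fitted in both directions versus vehicle.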

Read-out in another experiment: CYP2C8 (gene 1558)
Kind of experiment: LTEA_HepaRG_CYP2C8: Life Technologies and Expression Analysis (LTEA) Assay for CYP2C8 using HepaRG (AID 2283483). The method in brief: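 CYP2C8 expression measured by TaqMan qRT-PCR and normalized to three housekeeping genes. HepaRG cultures were treated for 48 h with an eight-point half-log series topping at 100 uM, vehicle 0.5% DMSO, duplicates; fitted both directions against DMSO.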

Read-out in another experiment: CYP2C9 (gene 1559)
The experiment can be described thus: LTEA_HepaRG_CYP2C9: Life Technologies and Expression Analysis (LTEA) Assay for CYP2C9 using HepaRG (AID 2283484). The method in brief: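 CYP2C9 transcript level, quantified by TaqMan qRT-PCR against three housekeeping genes, was fitted bidirectionally relative to 0.5% DMSO. HepaRG cultures were treated 48 h, in duplicate, at eight half-log concentrations topping at 100 uM.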

Read-out in another experiment: CYP2E1 (gene 1571)
Kind of experiment: LTEA_HepaRG_CYP2E1: Life Technologies and Expression Analysis (LTEA) Assay for CYP2E1 using HepaRG (AID 2283485). The method in brief: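 Assay uses 48 h exposure of HepaRG hepatic cells, eight concentrations to 100 uM. Expression of CYP2E1 is quantified by TaqMan qRT-PCR with ACTB, GAPDH and POLR2A normalization; curves fitted in both directions relative to vehicle.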

Read-out in another experiment: CYP4A11 (gene 1579)
Kind of experiment: LTEA_HepaRG_CYP4A11: Life Technologies and Expression Analysis (LTEA) Assay for CYP4A11 using HepaRG (AID 2283486). An outline of the steps: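 Readout is CYP4A11 mRNA induction or suppression (qRT-PCR, ACTB/GAPDH/POLR2A normalization) in human HepaRG cells after 48 h chemical treatment, concentrations to 100 uM in 0.5% DMSO, fitted bidirectionally against vehicle.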

Read-out in experiment [3]: Cytochrome P450 3A4 (Homo sapiens) (UniProt P08684)
The experiment can be described thus: LTEA_HepaRG_CYP3A4: Life Technologies and Expression Analysis (LTEA) Assay for CYP3A4 using HepaRG (AID 2283487). An outline of the steps:
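Differentiated HepaRG cells in serum-free induction medium exposed in duplicate for 48 h to 8 half-log concentrations up to 100 uM in 0.5% DMSO. CYP3A4 mRNA measured by qRT-PCR normalized to ACTB, GAPDH and POLR2A; bidirectional fit versus DMSO.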

Read-out in experiment [4]: DNA damage-inducible transcript 3 (DDIT3), DDIT3 (gene 1649)
The experiment can be described thus: LTEA_HepaRG_DDIT3: Life Technologies and Expression Analysis (LTEA) Assay for DNA damage-inducible transcript 3 (DDIT3) using HepaRG (AID 2283488). An outline of the steps:
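Eight-point concentration-response (100 uM highest, half-log dilutions) in HepaRG, 48 h, duplicate wells. Endpoint: qRT-PCR mRNA, normalized (ACTB, GAPDH, POLR2A), bidirectional fitting with DMSO as baseline.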

Read-out in experiment [5]: Pro-epidermal growth factor (Homo sapiens) (UniProt P01133)
The experiment can be described thus: LTEA_HepaRG_EGF: Life Technologies and Expression Analysis (LTEA) Assay for Epidermal growth factor (EGF) using HepaRG (AID 2283489). An outline of the steps: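 EGF expression changes in human HepaRG cells are scored by bidirectional fitting relative to 0.5% DMSO controls. Chemicals are tested at eight half-log concentrations up to 100 uM for 48 h in serum-free induction medium.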

Read-out in experiment [6]: Early growth response protein 1 (EGR1) transcription factor, EGR1 (gene 1958)
Kind of experiment: LTEA_HepaRG_EGR1: Life Technologies and Expression Analysis (LTEA) Assay for Early growth response protein 1 (EGR1) transcription factor using HepaRG (AID 2283490). An outline of the steps: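 EGR1 transcript levels quantified by qRT-PCR (Fluidigm arrays) against three housekeeping genes after 48 h chemical exposure of HepaRG cells. Eight-point half-log series topping at 100 uM, 0.5% DMSO vehicle, analyzed for gain or loss.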

Read-out in experiment [7]: Ezrin (EZR), EZR (gene 7430)
The experiment can be described thus: LTEA_HepaRG_EZR: Life Technologies and Expression Analysis (LTEA) Assay for Ezrin (EZR) using HepaRG (AID 2283491). An outline of the steps: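 Differentiated human HepaRG cells, 48 h after plating, were exposed in serum-free induction medium for 48 hours to eight half-log concentrations up to 100 uM in 0.5% DMSO. EZR mRNA was measured by TaqMan qRT-PCR, normalized to ACTB, GAPDH and POLR2A, and fitted bidirectionally against DMSO.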

Read-out in experiment [8]: Cytochrome P450 3A7 (Homo sapiens) (UniProt P24462)
The experiment can be described thus: LTEA_HepaRG_CYP3A7: Life Technologies and Expression Analysis (LTEA) Assay for CYP3A7 using HepaRG (AID 2283492). An outline of the steps:
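Cells were thawed, plated, cultured 48 h, then treated for a further 48 h with chemicals (eight-point half-log series from 100 uM, 0.5% DMSO). RNA was isolated and CYP3A7 expression quantified by qRT-PCR normalised to ACTB, GAPDH and POLR2A.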

Read-out in the next experiment: CYP3A5 (gene 1577)
The experiment can be described thus: LTEA_HepaRG_CYP3A5: Life Technologies and Expression Analysis (LTEA) Assay for CYP3A5 using HepaRG (AID 2283493). An outline of the steps: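 Readout was CYP3A5 mRNA by qRT-PCR. HepaRG cultures were exposed for 48 h in serum-free induction medium to chemicals at up to 100 uM, and responses were fitted in both directions relative to DMSO vehicle.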

Read-out in experiment [9]: Fatty Acid-Binding Protein 1 (FABP1), FABP1 (gene 2168)
Kind of experiment: LTEA_HepaRG_FABP1: Life Technologies and Expression Analysis (LTEA) Assay for Fatty Acid-Binding Protein 1 (FABP1) using HepaRG (AID 2283494). An outline of the steps:
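FABP1 expression by TaqMan qRT-PCR, normalised to three housekeeping genes, in HepaRG cells after 48 h chemical treatment. Eight-point half-log series topping at 100 uM in 0.5% DMSO, duplicates; gain or loss fitted relative to vehicle.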

Read-out in experiment [10]: Cytochrome P450 4A22 (Homo sapiens) (UniProt Q5TCH4)
The experiment can be described thus: LTEA_HepaRG_CYP4A22: Life Technologies and Expression Analysis (LTEA) Assay for Cytochrome P450 4A22 (CYP4A22) using HepaRG (AID 2283495). An outline of the steps:
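Cryopreserved HepaRG cells, plated and cultured 48 h, then switched to serum-free induction medium and treated 48 h (duplicates, up to 100 uM, half-log steps, 0.5% DMSO). Expression change of CYP4A22 was fitted bidirectionally against vehicle.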

Read-out in experiment [11]: Cytochrome P450 7A1 (Homo sapiens) (UniProt P22680)
The experiment can be described thus: LTEA_HepaRG_CYP7A1: Life Technologies and Expression Analysis (LTEA) Assay for Cytochrome P450 7A1 (CYP7A1) using HepaRG (AID 2283496). An outline of the steps: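 Using 0.5% DMSO as vehicle and baseline, chemicals were tested in duplicate over an 8-point range from 100 uM on HepaRG cells for 48 h; qRT-PCR signals were normalised to ACTB, GAPDH and POLR2A.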

Read-out in experiment [12]: Glutathione S-Transferase (GSTA2), GSTA2 (gene 2939)
The experiment can be described thus: LTEA_HepaRG_GSTA2: Life Technologies and Expression Analysis (LTEA) Assay for Glutathione S-Transferase (GSTA2) using HepaRG (AID 2283497). The method in brief: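 GSTA2 transcript levels came from Fluidigm TaqMan qRT-PCR normalized to three housekeeping genes, fitted in both directions against DMSO. HepaRG cultures received chemicals for 48 h in serum-free induction medium (0.5% DMSO), 8 half-log concentrations up to 100 uM, duplicate.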

Read-out in experiment [13]: Glutamate-cysteine ligase catalytic (GCLC), GCLC (gene 2729)
The experiment can be described thus: LTEA_HepaRG_GCLC: Life Technologies and Expression Analysis (LTEA) Assay for Glutamate-cysteine ligase catalytic (GCLC) using HepaRG (AID 2283498). An outline of the steps: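 Expression by TaqMan qRT-PCR, normalized to three housekeeping genes (ACTB, GAPDH, POLR2A), with up- or down-regulation fitted against DMSO. HepaRG cells dosed in duplicate for 48 h with 8 half-log concentrations up to 100 uM, vehicle 0.5% DMSO.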

Read-out in experiment [14]: growth arrest and DNA damage 45 (GADD45G), GADD45G (gene 10912)
The experiment can be described thus: LTEA_HepaRG_GADD45G: Life Technologies and Expression Analysis (LTEA) Assay for growth arrest and DNA damage 45 (GADD45G) using HepaRG (AID 2283499). An outline of the steps: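 Human hepatic HepaRG line treated 48 h with chemicals (eight concentrations, half-log steps from 100 uM); transcript induction or repression of GADD45G scored by qRT-PCR versus DMSO vehicle.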

The source made the active and inactive calls. The calls were made as follows: active = hit-call score of the fitted dose curve at least 0.9, where 1 is the maximum; inactive = score below 0.9.

Chain of Cytochrome P450 3A4 (Homo sapiens) (P08684 whole entry, looked up): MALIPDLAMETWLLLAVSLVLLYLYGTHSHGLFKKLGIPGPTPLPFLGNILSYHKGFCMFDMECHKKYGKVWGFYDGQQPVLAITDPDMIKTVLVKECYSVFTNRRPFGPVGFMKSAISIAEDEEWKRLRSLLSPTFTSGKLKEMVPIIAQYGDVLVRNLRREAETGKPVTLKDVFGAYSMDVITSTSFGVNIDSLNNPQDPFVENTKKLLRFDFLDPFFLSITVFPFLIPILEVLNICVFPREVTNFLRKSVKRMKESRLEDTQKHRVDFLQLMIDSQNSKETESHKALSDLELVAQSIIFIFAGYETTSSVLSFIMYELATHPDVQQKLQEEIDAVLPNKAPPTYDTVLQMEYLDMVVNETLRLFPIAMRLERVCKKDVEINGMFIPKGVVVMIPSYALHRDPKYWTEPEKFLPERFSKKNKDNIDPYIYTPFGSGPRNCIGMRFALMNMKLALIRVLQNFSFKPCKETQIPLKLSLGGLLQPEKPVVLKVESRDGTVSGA
Chain of Cytochrome P450 2C19 (Homo sapiens) (P33261 whole entry, looked up): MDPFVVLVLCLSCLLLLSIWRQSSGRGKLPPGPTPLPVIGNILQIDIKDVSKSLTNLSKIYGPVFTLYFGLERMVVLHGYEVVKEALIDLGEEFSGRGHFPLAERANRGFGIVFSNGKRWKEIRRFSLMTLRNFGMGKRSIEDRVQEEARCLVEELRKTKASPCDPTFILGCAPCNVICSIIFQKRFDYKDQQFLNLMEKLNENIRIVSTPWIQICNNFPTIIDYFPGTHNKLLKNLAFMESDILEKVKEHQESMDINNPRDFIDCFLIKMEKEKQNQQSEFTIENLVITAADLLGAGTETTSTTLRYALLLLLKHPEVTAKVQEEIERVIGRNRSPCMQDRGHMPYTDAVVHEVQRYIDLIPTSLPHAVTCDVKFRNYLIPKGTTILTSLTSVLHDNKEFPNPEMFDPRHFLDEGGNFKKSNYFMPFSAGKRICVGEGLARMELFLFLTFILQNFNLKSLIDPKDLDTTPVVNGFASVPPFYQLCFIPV
Chain of Cytochrome P450 3A7 (Homo sapiens) (P24462 whole entry, looked up): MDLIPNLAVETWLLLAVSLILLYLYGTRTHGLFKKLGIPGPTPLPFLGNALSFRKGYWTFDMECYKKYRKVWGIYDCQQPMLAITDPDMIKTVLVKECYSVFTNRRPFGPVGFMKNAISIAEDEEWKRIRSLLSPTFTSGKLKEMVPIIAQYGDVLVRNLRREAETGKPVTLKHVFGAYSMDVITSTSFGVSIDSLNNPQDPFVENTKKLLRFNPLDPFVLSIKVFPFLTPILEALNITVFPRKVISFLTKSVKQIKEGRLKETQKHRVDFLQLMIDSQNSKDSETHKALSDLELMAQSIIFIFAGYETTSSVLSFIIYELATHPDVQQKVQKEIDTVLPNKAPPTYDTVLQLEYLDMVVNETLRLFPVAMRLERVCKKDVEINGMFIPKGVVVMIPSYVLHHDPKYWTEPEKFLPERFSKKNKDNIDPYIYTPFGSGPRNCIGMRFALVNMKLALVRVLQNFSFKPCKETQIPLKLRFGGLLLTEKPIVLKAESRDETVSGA

With `O=C(Nc1ccccc1)c1ccccc1I`, the AC50 was 11.1 µM (active) in experiment [1]; 50 µM (active) with CYP2C9 (gene 1559); 32 µM (active) with CYP2E1 (gene 1571); 21.7 µM (active) in experiment [9]; 28.9 µM (active) in experiment [11]; 29.2 µM (active) in experiment [13]. For the same compound, in experiment [14], the AC50 was 10.3 µM (active). Further, the compound was classed as inactive (in experiment [2]; in the experiment with CYP2C8 (gene 1558); in the experiment with CYP4A11 (gene 1579); in [3]; in experiment [4]; in [5]). Also, the result (in experiment [6]; in experiment [7]; in experiment [8]; with CYP3A5 (gene 1577); in experiment [10]; in experiment [12]) was inactive.

Consider `O=[N+]([O-])C(Br)(CO)CO`, for which the result (in [1]; in experiment [2]; with CYP2C8 (gene 1558); in the experiment with CYP2C9 (gene 1559); in the experiment with CYP2E1 (gene 1571); with CYP4A11 (gene 1579)) was inactive. Also, the outcome in experiment [3], in experiment [4], in experiment [5], in experiment [6], in experiment [7] and in [8] was inactive. The outcome (with CYP3A5 (gene 1577); in experiment [9]; in experiment [10]; in experiment [11]; in [12]; in [13]) was inactive. Moreover, the result in experiment [14] was inactive.

Turning to `CCC12COCN1COC2`, the result (in [1]; in [2]; with CYP2C8 (gene 1558); in the experiment with CYP2C9 (gene 1559); in the experiment with CYP2E1 (gene 1571); with CYP4A11 (gene 1579)) was inactive. Also, the compound was called inactive in [3], in experiment [4], in experiment [5], in experiment [6], in experiment [7] and in experiment [8]. For the same compound, the outcome in experiment [9], in [10], in experiment [11], in [12], in [13] and in experiment [14] was inactive.

Broadly, the AC50 is the concentration at which the activity in the assay is half-maximal.
